Results reported in the antibiotic and cytotoxicity screens of Wong et al. (2023).
In all, about 39,000 compounds went through this assay and about 3,300 (8.5%) were called active. The sample as a whole holds a higher share of actives than the screen did.

The molecules below were run on HepG2 (assay: cytotoxicity call (relative viability < 0.9)). Conditions: 10 µM.

Row | Compound | cytotoxicity call
1 | CN(C)c1ccc(NC(=O)CN)cc1 | active
2 | CCOC(=O)[C@H]1C/C=C/C[C@H](C(=O)OCC)C(=O)O[C@H]2[C@@H](OC)O[C@H](CO)[C@@H](OC(=O)c3ccc(Br)cc3)[C@@H]2OC1=O | inactive
3 | CC(=O)N1CCN(c2ccnc3c2c(=O)n(CC(=O)NC(C)(C)C)c(=O)n3C)CC1 | inactive
4 | C[C@H]1CN([C@@H](C)CO)C(=O)c2cccc(NC(=O)C3CC3)c2O[C@H]1CN(C)Cc1ccc(Oc2ccccc2)cc1 | inactive
5 | C[C@@H]1CN([C@@H](C)CO)C(=O)c2cc(NC(=O)Cn3cnnn3)ccc2O[C@H]1CN(C)Cc1ccc2c(c1)OCO2 | inactive
6 | CC(C)/C=C1\CC/C(=C\c2ccc(C(F)(F)F)cc2)C1=O | active
7 | C[C@@H]1CCCCO[C@H](CN(C)CC2CCCCC2)[C@H](C)CN([C@@H](C)CO)C(=O)c2cc(NS(=O)(=O)c3ccc(Cl)cc3)ccc2O1 | active
8 | COc1ccc(CN(C)C[C@H]2OCCCC[C@@H](C)Oc3ccc(NC(=O)C4CCCCC4)cc3C(=O)N([C@@H](C)CO)C[C@@H]2C)cc1 | inactive
9 | COc1ccc(CN(C)C[C@@H]2Oc3c(NC(=O)Nc4cccc5ccccc45)cccc3C(=O)N([C@H](C)CO)C[C@@H]2C)cc1 | inactive
10 | Cc1ccc(S(=O)(=O)Nc2ccc3c(c2)C(=O)N([C@H](C)CO)C[C@H](C)[C@H](CN(C)CC2CC2)O3)cc1 | inactive
11 | Cc1ccc(S(=O)(=O)Nc2ccc3c(c2)CC(=O)N([C@H](C)CO)C[C@H](C)[C@@H](CN(C)Cc2ccc(Oc4ccccc4)cc2)O3)cc1 | inactive
12 | CC(C)(C)Nc1nc(=O)[nH]c(=O)[nH]1 | inactive
13 | C[C@H]1CCCCO[C@H](CN(C)Cc2ccc(Cl)c(Cl)c2)[C@@H](C)CN([C@@H](C)CO)C(=O)c2cc(NC(=O)Nc3cccc4ccccc34)ccc2O1 | inactive
14 | C[C@@H]1CN([C@H](C)CO)S(=O)(=O)c2ccc(C#Cc3ccncc3)cc2O[C@H]1CN(C)C(=O)C1CCOCC1 | active
15 | C[C@H]1CN([C@@H](C)CO)C(=O)Cc2cc(NS(=O)(=O)c3cccs3)ccc2O[C@H]1CN(C)Cc1ccc(Cl)c(Cl)c1 | active
16 | C[C@@H]1CN([C@@H](C)CO)C(=O)c2cccc(NC(=O)c3ccncc3)c2O[C@H]1CN(C)Cc1ccc(Oc2ccccc2)cc1 | inactive
17 | Cc1ccc(S(=O)(=O)N(C)C[C@H]2Oc3ccc(NC(=O)Nc4cccc5ccccc45)cc3CC(=O)N([C@H](C)CO)C[C@H]2C)cc1 | inactive
18 | C[C@H](CO)N1C[C@H](C)[C@H](CN(C)S(=O)(=O)c2ccc(C#N)cc2)Oc2ncc(C#Cc3ccc(F)cc3)cc2C1=O | inactive
19 | C[C@@H]1CCCCO[C@@H](CN(C)Cc2ccc3c(c2)OCO3)[C@H](C)CN([C@@H](C)CO)C(=O)c2cc(NS(=O)(=O)c3ccccc3)ccc2O1 | inactive
20 | CN(C)CCCNC(=O)C[C@@H]1CC[C@H]2[C@@H](COC[C@@H](O)CN2C(=O)c2cc(Cl)cc(Cl)c2)O1 | inactive
21 | COc1ccc2c(c1)OCC(=Cc1ccc(OC)c(O)c1)C2=O | active

Row | Compound | cytotoxicity call
22 | CN(C)CCCNC(=O)[C@@]1(Cc2ccccc2I)c2ccccc2C(=O)N(C2CCCCC2)[C@H]1c1ccc(CO)cc1 | active
23 | Cn1c(=O)c2[nH]c(Br)nc2n(C)c1=O [listing 2 of 2 here] | inactive
24 | COc1ccc2c3c([nH]c2c1)[C@@H](CO)N(C[C@]13CCN(CC1)Cc1ccccc1)S(=O)(=O)c1cn(cn1)C | inactive
25 | C[C@@H]1CCCCO[C@H](CN(C)Cc2ccc(C(F)(F)F)cc2)[C@@H](C)CN([C@H](C)CO)C(=O)c2cc(NC(=O)Nc3ccccc3)ccc2O1 | inactive
26 | C[C@H]1CN([C@@H](C)CO)S(=O)(=O)c2ccc(C#Cc3cccnc3)cc2O[C@H]1CN(C)C(=O)Nc1ccc2c(c1)OCO2 | inactive
27 | Cc1noc(C)c1NC(=O)Nc1ccc2c(c1)C(=O)N([C@H](C)CO)C[C@H](C)[C@H](CN(C)S(=O)(=O)c1ccc(Cl)cc1)OCCCC[C@@H](C)O2 | inactive
28 | CN(C)CCCNC(=O)C[C@@H]1CC[C@@H]2[C@H](COC[C@H](O)CN2S(=O)(=O)c2ccc(Cl)cc2)O1 | inactive
29 | CCCN(C)C[C@@H]1OCCCC[C@H](C)Oc2ccc(NC(=O)NC3CCCCC3)cc2C(=O)N([C@@H](C)CO)C[C@@H]1C | inactive
30 | CN(C)S(=O)(=O)N1CCO[C@@H]2CN(c3ncc(F)cn3)C[C@@H]21 | inactive
31 | CO[C@H]1CN(C)C(=O)c2cc(NC(=O)c3ccc(F)cc3)ccc2OC[C@@H](C)N(C(=O)CN(C)C)C[C@H]1C | inactive
32 | O=C1N[C@@H](Cc2c[nH]c3ccccc23)COC(=O)[C@H](Cc2ccc(F)cc2)CCC=CC[C@H]1CC(=O)N(CCO)Cc1ccccc1 | inactive
33 | Cc1noc(C)c1S(=O)(=O)Nc1ccc2c(c1)CC(=O)N([C@@H](C)CO)C[C@H](C)[C@@H](CN(C)S(=O)(=O)c1ccc(Cl)cc1)O2 | inactive
34 | C[C@H](CO)N1C[C@H](C)[C@H](CN(C)C(=O)Nc2cc(F)ccc2F)Oc2cc(/C=C/c3ccccc3)ccc2S1(=O)=O | inactive
35 | CSc1cccc2sc(Nc3ccc(Cl)cc3)nc12 | inactive
36 | CC(C)NC(=O)N(C)C[C@@H]1Oc2c(NC(=O)C3CCOCC3)cccc2C(=O)N([C@@H](C)CO)C[C@@H]1C | inactive
37 | COc1ccc([C@H]([C@H](Cc2ccccc2)OC(C)=O)N(C/C=C/[C@@H](OC(C)=O)c2ccccc2)[C@@H](Cc2ccccc2)C(OC)OC)cc1 | active
38 | COC(=O)CNC(=O)c1ccc(S(=O)(=O)N2CCOCC2)cc1 | inactive
39 | C[C@H](CO)N1C[C@H](C)[C@@H](CN(C)Cc2ccc(C(=O)O)cc2)Oc2c(NC(=O)C3CC3)cccc2C1=O | inactive
40 | C=CCC[C@H](Cc1ccc(F)cc1)C(=O)OC[C@@H](Cc1c[nH]c2ccccc12)NC(=O)[C@@H](CC=C)CC(=O)N[C@@H](CO)Cc1ccccc1 | inactive
41 | COc1ccc(NC(=O)N(C)C[C@H]2Oc3ccc(NC(=O)CCCCCC(=O)Nc4ccccc4N)cc3CC(=O)N([C@@H](C)CO)C[C@@H]2C)cc1 | inactive
42 | C[C@@H]1CCCCO[C@H](CN(C)Cc2ccc3c(c2)OCO3)[C@@H](C)CN([C@H](C)CO)C(=O)c2cc(NC(=O)Nc3ccc(C(F)(F)F)cc3)ccc2O1 | active

Row | Compound | cytotoxicity call
43 | C[C@@H]1CCCCO[C@H](CN(C)C(=O)NC2CCCCC2)[C@H](C)CN([C@@H](C)CO)C(=O)c2cc(NC(=O)c3ccncc3)ccc2O1 | inactive
44 | C[C@@H]1CN([C@H](C)CO)C(=O)Cc2cc(NC(=O)c3ccncc3)ccc2O[C@H]1CN(C)Cc1ccc(Oc2ccccc2)cc1 | inactive
45 | CCCCC[C@@H](C)N | inactive
46 | CN(C)CCOc1c(Br)cc(/C=C/C(=O)NCCCOc2c(Br)cc(CCN(C)C)cc2Br)cc1Br | active
47 | COc1ccc(S(=O)(=O)Nc2ccc3c(c2)CC(=O)N([C@H](C)CO)C[C@H](C)[C@@H](CN(C)C)O3)cc1 | inactive
48 | Cn1c(=O)c2[nH]c(Br)nc2n(C)c1=O [listing 1 of 2 here] | inactive
49 | CC(=O)[C@]1(N)Cc2c(O)c3c(c(O)c2[C@@H](O[C@H]2C[C@H](O)[C@H](O)CO2)C1)C(=O)c1ccccc1C3=O | active
50 | O=C(C[C@H]1CC[C@H]2[C@@H](COC[C@H](O)CN2C(=O)Nc2ccc(Cl)c(Cl)c2)O1)NCc1ccc(Cl)c(Cl)c1 | inactive
51 | C[C@@H]1CN([C@H](C)CO)C(=O)Cc2cc(NS(=O)(=O)c3cn(C)cn3)ccc2O[C@H]1CN(C)C | inactive
52 | C[C@@H]1CN([C@H](C)CO)C(=O)c2cc(NS(=O)(=O)c3ccccc3)ccc2O[C@@H]1CN(C)Cc1ccc(-c2ccccc2)cc1 | inactive
53 | CNC[C@@H]1Oc2cc(C#CC(C)(C)O)ccc2S(=O)(=O)N([C@@H](C)CO)C[C@@H]1C | inactive
54 | C[C@@H]1CN([C@H](C)CO)C(=O)c2cc(NC(=O)C3CCCCC3)ccc2O[C@@H](C)CCCCO[C@H]1CN(C)Cc1ccncc1 | inactive
55 | O=C1OC2(c3ccc(O)cc3Oc3cc(O)ccc32)c2ccccc21 | inactive
56 | C[C@@H]1CCCCO[C@@H](CN(C)C(=O)Nc2ccc(F)cc2)[C@H](C)CN([C@@H](C)CO)C(=O)c2cc(NC(=O)Nc3ccccc3)ccc2O1 | inactive
57 | C[C@@H]1CN([C@H](C)CO)C(=O)c2cccc(NC(=O)NC3CCCCC3)c2O[C@H]1CN(C)S(=O)(=O)c1cn(C)cn1 | inactive
58 | COc1ccc(CN(C)C[C@@H]2OCCCC[C@H](C)Oc3ccc(NC(=O)Nc4ccc(F)cc4)cc3C(=O)N([C@@H](C)CO)C[C@H]2C)cc1 | inactive
59 | CNC(=O)c1ccc(CO)cc1 | inactive
60 | C[C@H]1CN([C@@H](C)CO)C(=O)Cc2cc(NC(=O)Cc3ccccc3)ccc2O[C@H]1CN(C)Cc1ccc(Oc2ccccc2)cc1 | active
61 | C=CC[C@H](CC(=O)NCCO)C(=O)NC[C@H](OC(=O)[C@@H](CC=C)CC(=O)OC(C)(C)C)c1ccccc1 | inactive
